From ChEMBL document CHEMBL1961873, “Compounds: GSK PKIS; Assays: Nanosyn kinase panel” (2012)

Tests used:
[1] = target: Sphingosine kinase 1 (Homo sapiens) (UniProt Q9NYA1); details: at 1 µM;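 note: mean SPHK1 inhibition value reported from the GSK PKIS kinase panel screen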
[2] = target: T1, Sphingosine kinase 2 (Homo sapiens) (UniProt Q9NRA0); details: at 0.1 µM
T1 sequence (whole entry): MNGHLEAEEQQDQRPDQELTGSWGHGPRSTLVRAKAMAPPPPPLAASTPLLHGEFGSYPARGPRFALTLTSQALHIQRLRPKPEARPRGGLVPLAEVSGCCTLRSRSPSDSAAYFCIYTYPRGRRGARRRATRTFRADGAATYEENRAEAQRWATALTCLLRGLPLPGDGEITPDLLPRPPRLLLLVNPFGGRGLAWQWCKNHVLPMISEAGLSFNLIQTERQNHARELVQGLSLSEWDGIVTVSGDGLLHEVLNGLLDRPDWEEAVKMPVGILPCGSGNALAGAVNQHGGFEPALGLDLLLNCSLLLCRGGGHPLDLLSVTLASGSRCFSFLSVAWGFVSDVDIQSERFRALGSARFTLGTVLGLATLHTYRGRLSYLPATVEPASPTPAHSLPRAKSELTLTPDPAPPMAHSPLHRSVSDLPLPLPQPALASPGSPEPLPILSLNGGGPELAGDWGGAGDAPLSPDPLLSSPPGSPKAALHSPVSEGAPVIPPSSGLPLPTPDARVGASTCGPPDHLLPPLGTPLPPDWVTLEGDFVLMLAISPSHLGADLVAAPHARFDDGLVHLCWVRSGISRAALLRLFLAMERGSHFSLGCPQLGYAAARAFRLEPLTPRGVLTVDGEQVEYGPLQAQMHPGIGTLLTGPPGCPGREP

[3] = target: T1, Sphingosine kinase 2 (Homo sapiens); details: at 1 µM
[4] = target: Casein kinase II subunit alpha (Homo sapiens) (UniProt P68400); details: at 0.1 µM
[5] = target: Casein kinase II subunit alpha (Homo sapiens) (UniProt P68400); details: at 1 µM
[6] = target: T2, Inhibitor of nuclear factor kappa-B kinase subunit alpha (Homo sapiens) (UniProt O15111); details: at 0.1 µM
T2 sequence (whole entry): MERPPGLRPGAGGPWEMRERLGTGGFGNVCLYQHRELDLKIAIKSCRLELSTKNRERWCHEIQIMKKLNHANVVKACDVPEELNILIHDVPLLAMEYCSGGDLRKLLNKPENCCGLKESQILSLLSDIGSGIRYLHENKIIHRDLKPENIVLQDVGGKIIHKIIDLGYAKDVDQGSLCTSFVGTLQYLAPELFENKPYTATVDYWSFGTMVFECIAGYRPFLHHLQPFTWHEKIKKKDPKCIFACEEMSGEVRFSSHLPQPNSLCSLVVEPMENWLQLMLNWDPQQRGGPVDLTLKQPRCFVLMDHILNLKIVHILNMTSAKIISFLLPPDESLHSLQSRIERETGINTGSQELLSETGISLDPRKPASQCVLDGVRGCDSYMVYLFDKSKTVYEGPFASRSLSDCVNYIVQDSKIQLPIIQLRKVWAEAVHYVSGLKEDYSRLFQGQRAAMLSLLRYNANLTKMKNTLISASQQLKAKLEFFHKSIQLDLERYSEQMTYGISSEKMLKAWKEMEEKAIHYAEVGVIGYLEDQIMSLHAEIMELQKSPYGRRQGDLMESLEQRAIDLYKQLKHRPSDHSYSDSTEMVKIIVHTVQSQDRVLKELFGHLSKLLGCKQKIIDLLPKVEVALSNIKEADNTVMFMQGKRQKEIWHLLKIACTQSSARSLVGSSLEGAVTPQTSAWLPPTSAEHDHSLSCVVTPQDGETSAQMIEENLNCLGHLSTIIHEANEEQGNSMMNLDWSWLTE

[7] = target: T2, Inhibitor of nuclear factor kappa-B kinase subunit alpha (Homo sapiens); details: at 1 µM
[8] = target: T3, Inhibitor of nuclear factor kappa-B kinase subunit beta (Homo sapiens) (UniProt O14920); details: at 0.1 µM
T3 sequence (whole entry): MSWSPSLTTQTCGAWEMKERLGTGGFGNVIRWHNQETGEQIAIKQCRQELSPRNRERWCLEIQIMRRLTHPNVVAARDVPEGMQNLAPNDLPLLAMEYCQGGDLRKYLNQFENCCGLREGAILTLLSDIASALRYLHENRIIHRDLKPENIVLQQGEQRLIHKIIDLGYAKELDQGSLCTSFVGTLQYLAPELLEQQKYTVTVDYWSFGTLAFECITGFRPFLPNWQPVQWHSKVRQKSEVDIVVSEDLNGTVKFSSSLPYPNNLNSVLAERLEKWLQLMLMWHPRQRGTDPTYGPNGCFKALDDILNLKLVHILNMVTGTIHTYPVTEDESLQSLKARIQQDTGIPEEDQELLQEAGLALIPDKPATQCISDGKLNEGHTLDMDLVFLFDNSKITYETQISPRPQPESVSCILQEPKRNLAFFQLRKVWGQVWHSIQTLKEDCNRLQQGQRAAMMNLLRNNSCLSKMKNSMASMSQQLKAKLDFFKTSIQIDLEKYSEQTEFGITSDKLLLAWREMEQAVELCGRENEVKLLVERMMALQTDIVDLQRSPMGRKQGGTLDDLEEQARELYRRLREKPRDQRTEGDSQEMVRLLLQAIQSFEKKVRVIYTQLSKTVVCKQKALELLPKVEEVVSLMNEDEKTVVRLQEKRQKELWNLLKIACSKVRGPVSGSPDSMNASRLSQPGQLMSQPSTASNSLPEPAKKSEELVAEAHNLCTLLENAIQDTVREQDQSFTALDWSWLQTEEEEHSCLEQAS

[9] = target: T3, Inhibitor of nuclear factor kappa-B kinase subunit beta (Homo sapiens); details: at 1 µM
[10] = target: T4, Inhibitor of nuclear factor kappa-B kinase subunit epsilon (Homo sapiens) (UniProt Q14164); details: at 0.1 µM;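 note: mean inhibition of IKKε reported, from the GSK PKIS dataset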
T4 sequence (whole entry): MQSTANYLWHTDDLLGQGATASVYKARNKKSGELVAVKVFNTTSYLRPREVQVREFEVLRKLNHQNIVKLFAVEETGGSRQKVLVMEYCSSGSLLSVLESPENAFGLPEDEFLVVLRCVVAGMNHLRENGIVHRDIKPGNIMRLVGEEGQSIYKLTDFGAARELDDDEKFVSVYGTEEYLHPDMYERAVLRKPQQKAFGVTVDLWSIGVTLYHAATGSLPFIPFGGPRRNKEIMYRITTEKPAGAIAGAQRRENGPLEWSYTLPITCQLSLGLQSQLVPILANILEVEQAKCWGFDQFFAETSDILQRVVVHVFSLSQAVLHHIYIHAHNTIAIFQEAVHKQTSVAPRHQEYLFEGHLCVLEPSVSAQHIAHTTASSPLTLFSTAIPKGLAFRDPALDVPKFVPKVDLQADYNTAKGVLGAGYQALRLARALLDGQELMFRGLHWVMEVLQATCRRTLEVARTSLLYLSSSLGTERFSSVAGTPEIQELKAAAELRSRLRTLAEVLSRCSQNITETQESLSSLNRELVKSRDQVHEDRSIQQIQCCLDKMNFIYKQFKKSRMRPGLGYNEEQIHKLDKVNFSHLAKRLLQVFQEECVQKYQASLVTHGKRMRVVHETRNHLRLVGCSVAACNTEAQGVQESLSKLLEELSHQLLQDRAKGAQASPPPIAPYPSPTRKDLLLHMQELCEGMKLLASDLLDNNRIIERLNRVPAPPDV

Chain of Casein kinase II subunit alpha (Homo sapiens) (P68400 whole entry, looked up): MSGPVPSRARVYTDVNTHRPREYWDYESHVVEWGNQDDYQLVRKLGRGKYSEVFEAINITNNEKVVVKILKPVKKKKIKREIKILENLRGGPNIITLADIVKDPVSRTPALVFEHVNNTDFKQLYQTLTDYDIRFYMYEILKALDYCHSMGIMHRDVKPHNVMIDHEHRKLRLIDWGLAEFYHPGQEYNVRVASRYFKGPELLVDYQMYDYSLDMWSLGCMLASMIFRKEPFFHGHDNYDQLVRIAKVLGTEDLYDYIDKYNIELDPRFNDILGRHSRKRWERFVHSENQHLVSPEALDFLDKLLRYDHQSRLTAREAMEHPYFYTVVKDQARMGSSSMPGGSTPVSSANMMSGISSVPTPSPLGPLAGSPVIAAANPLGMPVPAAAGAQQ
Chain of Sphingosine kinase 1 (Homo sapiens) (Q9NYA1 whole entry): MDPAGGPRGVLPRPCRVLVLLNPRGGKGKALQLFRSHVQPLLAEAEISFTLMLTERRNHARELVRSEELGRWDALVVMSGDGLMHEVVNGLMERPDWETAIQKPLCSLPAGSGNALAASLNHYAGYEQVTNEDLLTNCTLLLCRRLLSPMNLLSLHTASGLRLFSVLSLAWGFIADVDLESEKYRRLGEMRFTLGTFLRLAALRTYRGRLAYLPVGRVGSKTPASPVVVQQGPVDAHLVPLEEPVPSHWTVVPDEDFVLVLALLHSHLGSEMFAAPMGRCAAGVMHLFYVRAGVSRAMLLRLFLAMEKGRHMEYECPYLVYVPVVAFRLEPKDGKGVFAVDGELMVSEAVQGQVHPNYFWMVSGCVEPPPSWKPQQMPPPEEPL

For `CC1=C(C(=O)Nc2ccc3[nH]nc(C)c3c2)C(c2ccc(C(F)(F)F)cc2)CC(=O)N1` (stereo not given), which inhibition [1] is on record?
The inhibition was -1.2%.

And the inhibition [2]?
The inhibition was -0.06%.

And the inhibition [3]?
The inhibition was -2.04%.

And the inhibition [4]?
The inhibition was 1.79%.

And the inhibition [5]?
Its inhibition is 2.97%.

What about the inhibition [6] of the same compound?
Its inhibition is 3.27%.

What about the inhibition [7] of the same compound?
Its inhibition is -5.37%.

What about the inhibition [8] of the same compound?
Its inhibition is 2.18%.

And the inhibition [9]?
Its inhibition is 0.69%.

And the inhibition [10]?
The inhibition was 0.85%.
